Results published in PMC5540273 (PLoS ONE, 2017).
Where two headings read alike, the source gives them in different places.

Experiments:
GRK2 = tested on: T1, GRK2; settings: concentration: 1 μM, replicates: in singlicate; n = 1
T1 construct: gene ADRBK1

GRK3 = tested on: T2, GRK3; settings: concentration: 1 μM, replicates: in singlicate; n = 1
T2 construct: gene ADRBK2

GRK4 = settings: concentration: 1 μM, replicates: in singlicate; n = 1
GRK7 = settings: concentration: 1 μM, replicates: in singlicate; n = 1
GSK3A = settings: concentration: 1 μM, replicates: in singlicate; n = 1
GSK3B = settings: n = 1
HASPIN = tested on: T3, HASPIN; settings: concentration: 1 μM, replicates: in singlicate; n = 1
T3 construct: gene GSG2

HCK = settings: concentration: 1 μM, replicates: in singlicate; n = 1
HIPK1 = settings: concentration: 1 μM, replicates: in singlicate; n = 1
HIPK2 = settings: concentration: 1 μM, replicates: in singlicate; n = 1
HIPK3 = settings: concentration: 1 μM, replicates: in singlicate; n = 1
HIPK4 = settings: concentration: 1 μM, replicates: in singlicate; n = 1
HPK1 = settings: concentration: 1 μM, replicates: in singlicate; n = 1
HUNK = settings: concentration: 1 μM, replicates: in singlicate; n = 1
ICK = settings: concentration: 1 μM, replicates: in singlicate; n = 1
IGF1R = settings: concentration: 1 μM, replicates: in singlicate; n = 1
IKK-alpha = tested on: T4, IKK-alpha; settings: concentration: 1 μM, replicates: in singlicate; n = 1
T4 construct: gene CHUK

IKK-beta = tested on: T5, IKK-beta; settings: concentration: 1 μM, replicates: in singlicate; n = 1
T5 construct: gene IKBKB

IKK-epsilon = tested on: T6, IKK-epsilon; settings: concentration: 1 μM, replicates: in singlicate; n = 1
T6 construct: gene IKBKE

INSRR = settings: concentration: 1 μM, replicates: in singlicate; n = 1
[1] = concentration: 1 μM, replicates: in singlicate
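Further: KINOMEscan kinase panel screen.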

SMILES: COc1ccc(Nc2nccc(N3CCC(NS(=O)(=O)c4ccc(NC(C)=O)cc4)C3)n2)cc1 (stereo not shown) [GSK1379729]
- %Inh (GRK2): 3%
- %Inh (GRK3): 0%
- %Inh (GRK4): 49%
- %Inh (GRK7): 0%
- %Inh (GSK3A): 0%
- %Inh (GSK3B; [1]): 7%
- %Inh (HASPIN): 19%
- %Inh (HCK): 7%
- %Inh (HIPK1): 0%
- %Inh (HIPK2): 20%
- %Inh (HIPK3): 14%
- %Inh (HIPK4): 12%
- %Inh (HPK1): 64%
- %Inh (HUNK): 0%
- %Inh (ICK): 13%
- %Inh (IGF1R): 22%
- %Inh (IKK-alpha): 12%
- %Inh (IKK-beta): 6%
- %Inh (IKK-epsilon): 12%
- %Inh (INSRR): 21%

SMILES: CCC(=O)c1c(-c2ccccc2)c2cc(Cl)ccc2c(=O)n1Cc1ccc(C(=O)O)cc1
- %Inh (GRK2): 0%
- %Inh (GRK3): 0%
- %Inh (GRK4): 16%
- %Inh (GRK7): 0%
- %Inh (GSK3A): 3%
- %Inh (GSK3B; [1]): 0%
- %Inh (HASPIN): 42%
- %Inh (HCK): 0%
- %Inh (HIPK1): 10%
- %Inh (HIPK2): 0%
- %Inh (HIPK3): 0%
- %Inh (HIPK4): 0%
- %Inh (HPK1): 0%
- %Inh (HUNK): 0%
- %Inh (ICK): 0%
- %Inh (IGF1R): 0%
- %Inh (IKK-alpha): 0%
- %Inh (IKK-beta): 0%
- %Inh (IKK-epsilon): 0%
- %Inh (INSRR): 0%

SMILES: Cc1c(Cn2c(C)nn3c(=O)cc(N4CCO[C@H](C)C4)nc23)cccc1C(F)(F)F [GSK2373690]
- %Inh (GRK2): 0%
- %Inh (GRK3): 18%
- %Inh (GRK4): 3%
- %Inh (GRK7): 0%
- %Inh (GSK3A): 13%
- %Inh (GSK3B; [1]): 6%
- %Inh (HASPIN): 0%
- %Inh (HCK): 0%
- %Inh (HIPK1): 13%
- %Inh (HIPK2): 0%
- %Inh (HIPK3): 30%
- %Inh (HIPK4): 0%
- %Inh (HPK1): 24%
- %Inh (HUNK): 4%
- %Inh (ICK): 1%
- %Inh (IGF1R): 41%
- %Inh (IKK-alpha): 0%
- %Inh (IKK-beta): 3%
- %Inh (IKK-epsilon): 0%
- %Inh (INSRR): 14%

SMILES: O=C1NC(=O)C(c2ccccc2)=C1Nc1cccc(O)c1 [SB-390534]
- %Inh (GRK2): 0%
- %Inh (GRK3): 0%
- %Inh (GRK4): 3%
- %Inh (GRK7): 0%
- %Inh (GSK3A): 30%
- %Inh (GSK3B; 1 µM): 20%
- %Inh (HASPIN): 6%
- %Inh (HCK): 6%
- %Inh (HIPK1): 8%
- %Inh (HIPK2): 18%
- %Inh (HIPK3): 8%
- %Inh (HIPK4): 2%
- %Inh (HPK1): 9%
- %Inh (HUNK): 29%
- %Inh (ICK): 10%
- %Inh (IGF1R): 0%
- %Inh (IKK-alpha): 0%
- %Inh (IKK-beta): 0%
- %Inh (IKK-epsilon): 0%
- %Inh (INSRR): 15%

SMILES: Cc1ccc(-c2ccc3c(ccc4sc5c(c43)NC[C@@H](C)N=C5N(C)C)n2)cn1
- %Inh (GRK2): 0%
- %Inh (GRK3): 1%
- %Inh (GRK4): 0%
- %Inh (GRK7): 0%
- %Inh (GSK3A): 0%
- %Inh (GSK3B; [1]): 0%
- %Inh (HASPIN): 23%
- %Inh (HCK): 14%
- %Inh (HIPK1): 0%
- %Inh (HIPK2): 0%
- %Inh (HIPK3): 0%
- %Inh (HIPK4): 9%
- %Inh (HPK1): 8%
- %Inh (HUNK): 5%
- %Inh (ICK): 0%
- %Inh (IGF1R): 0%
- %Inh (IKK-alpha): 11%
- %Inh (IKK-beta): 0%
- %Inh (IKK-epsilon): 0%
- %Inh (INSRR): 0%

SMILES: Cn1c(=O)c(F)c(Nc2ccc(I)cc2F)c2c(=O)n(OC[C@H](O)CO)cnc21
- %Inh (GRK2): 0%
- %Inh (GRK3): 0%
- %Inh (GRK4): 0%
- %Inh (GRK7): 0%
- %Inh (GSK3A): 0%
- %Inh (GSK3B; [1]): 3%
- %Inh (HASPIN): 4%
- %Inh (HCK): 10%
- %Inh (HIPK1): 52%
- %Inh (HIPK2): 0%
- %Inh (HIPK3): 0%
- %Inh (HIPK4): 81%
- %Inh (HPK1): 0%
- %Inh (HUNK): 0%
- %Inh (ICK): 0%
- %Inh (IGF1R): 0%
- %Inh (IKK-alpha): 0%
- %Inh (IKK-beta): 0%
- %Inh (IKK-epsilon): 0%
- %Inh (INSRR): 0%

SMILES: COc1cccc(C2=C(Nc3cccc(C(=O)O)c3)C(=O)NC2=O)c1 [SB-390770]
- %Inh (GRK2): 0%
- %Inh (GRK3): 22%
- %Inh (GRK4): 0%
- %Inh (GRK7): 0%
- %Inh (GSK3A): 51%
- %Inh (GSK3B; 1 µM): 31%
- %Inh (HASPIN): 10%
- %Inh (HCK): 0%
- %Inh (HIPK1): 0%
- %Inh (HIPK2): 0%
- %Inh (HIPK3): 1%
- %Inh (HIPK4): 7%
- %Inh (HPK1): 5%
- %Inh (HUNK): 20%
- %Inh (ICK): 0%
- %Inh (IGF1R): 8%
- %Inh (IKK-alpha): 0%
- %Inh (IKK-beta): 6%
- %Inh (IKK-epsilon): 0%
- %Inh (INSRR): 19%

SMILES: Cc1ccccc1COc1cc(-n2cnc3cc(Cl)ccc32)sc1C(N)=O [GW813349]
- %Inh (GRK2): 0%
- %Inh (GRK3): 0%
- %Inh (GRK4): 2%
- %Inh (GRK7): 0%
- %Inh (GSK3A): 17%
- %Inh (GSK3B; [1]): 14%
- %Inh (HASPIN): 16%
- %Inh (HCK): 11%
- %Inh (HIPK1): 30%
- %Inh (HIPK2): 24%
- %Inh (HIPK3): 12%
- %Inh (HIPK4): 21%
- %Inh (HPK1): 62%
- %Inh (HUNK): 18%
- %Inh (ICK): 0%
- %Inh (IGF1R): 9%
- %Inh (IKK-alpha): 0%
- %Inh (IKK-beta): 0%
- %Inh (IKK-epsilon): 62%
- %Inh (INSRR): 23%

SMILES: COC(=O)c1c(-c2ccccc2)c2cc(Br)ccc2c(=O)n1Cc1ccc(S(C)(=O)=O)cc1
- %Inh (GRK2): 14%
- %Inh (GRK3): 0%
- %Inh (GRK4): 0%
- %Inh (GRK7): 35%
- %Inh (GSK3A): 0%
- %Inh (GSK3B; [1]): 19%
- %Inh (HASPIN): 31%
- %Inh (HCK): 9%
- %Inh (HIPK1): 33%
- %Inh (HIPK2): 18%
- %Inh (HIPK3): 10%
- %Inh (HIPK4): 5%
- %Inh (HPK1): 0%
- %Inh (HUNK): 27%
- %Inh (ICK): 50%
- %Inh (IGF1R): 9%
- %Inh (IKK-alpha): 9%
- %Inh (IKK-beta): 6%
- %Inh (IKK-epsilon): 15%
- %Inh (INSRR): 1%

SMILES: OCCCNc1nccc(-c2c(-c3cccc(C(F)(F)F)c3)nn3cc(C(F)(F)F)ccc23)n1 [GW630813]
- %Inh (GRK2): 0%
- %Inh (GRK3): 37%
- %Inh (GRK4): 0%
- %Inh (GRK7): 0%
- %Inh (GSK3A): 0%
- %Inh (GSK3B; [1]): 2%
- %Inh (HASPIN): 21%
- %Inh (HCK): 0%
- %Inh (HIPK1): 0%
- %Inh (HIPK2): 0%
- %Inh (HIPK3): 0%
- %Inh (HIPK4): 0%
- %Inh (HPK1): 27%
- %Inh (HUNK): 9%
- %Inh (ICK): 0%
- %Inh (IGF1R): 8%
- %Inh (IKK-alpha): 0%
- %Inh (IKK-beta): 0%
- %Inh (IKK-epsilon): 14%
- %Inh (INSRR): 0%

SMILES: CCC(=O)c1c(-c2ccccc2)c2cc(Cl)ccc2c(=O)n1Cc1cc(S(C)(=O)=O)n(CC(N)=O)n1
- %Inh (GRK2): 0%
- %Inh (GRK3): 0%
- %Inh (GRK4): 0%
- %Inh (GRK7): 0%
- %Inh (GSK3A): 6%
- %Inh (GSK3B; [1]): 0%
- %Inh (HASPIN): 0%
- %Inh (HCK): 24%
- %Inh (HIPK1): 29%
- %Inh (HIPK2): 0%
- %Inh (HIPK3): 0%
- %Inh (HIPK4): 0%
- %Inh (HPK1): 0%
- %Inh (HUNK): 0%
- %Inh (ICK): 0%
- %Inh (IGF1R): 0%
- %Inh (IKK-alpha): 0%
- %Inh (IKK-beta): 0%
- %Inh (IKK-epsilon): 0%
- %Inh (INSRR): 0%
